The list is not random: actives were taken first. Their share in the collection is about 3%.
SARS PLpro yeast = qHTS of Yeast-based Assay for SARS-CoV PLP; Potency, µM (doses to about 32.9 µM), for the others: top-dose activity, positive = growth rescue, hits mostly activators; 330,000 compounds, 0.19% hits; S. cerevisiae expressing SARS-CoV PLpro, growth rescue; AID 485353, 2010; calls by dose curve; note: 0% is about no effect; nearly all actives have a fitted effect of over 55% in size
Sm TGR block = qHTS Assay for the Inhibitors of Schistosoma Mansoni Peroxiredoxins. 360,000 compounds, 3% hits. purified TGR, DTNB reduction, TNB absorbance 405 nm. AID 485364, 2010. Potency, µM (doses to about 114 µM), without a hit: top-dose activity change, negative = inhibition, most hits filed as inhibitors. Schistosoma mansoni thioredoxin glutathione reductase (TGR), Q962Y6; active = well fitted inhibition curve with a large enough effect; inconclusive = small, poorly fitted or top-dose-only effect; inactive = no such curve, though single readings can be large or run the other way; note: % is set by controls: 0 for no effect and ±100 for the full control effect; nearly all actives have a fitted effect of over 60% in size
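Kinetic colorimetric format: TGR-catalysed, NADPH-driven DTNB reduction monitored via TNB absorbance. Enzyme dispensed at 20 nM; compound exposure 15 min at room temperature before reaction start.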
* hit, by the source's call; ? = inconclusive; nt = no result given; [ ] = remark or other dose. Potency is the fitted concentration of half-maximal effect.

SMILES	SARS PLpro yeast	Sm TGR block
CCc1ccc2c(c1)c(=O)c(C(=O)c1ccccc1)cn2CC(=O)Nc1ccc(C)c(Cl)c1	nt	-13%
COc1ccc(C(=O)CCN2CCN(c3ccc(OC)cc3)CC2)cc1	-3%	0%
O=C(O)c1ccc2c(c1)C(=O)N(c1cccc(C(=O)/C=C/c3ccccc3)c1)C2=O	0%	25µM*
Cc1ccc(-n2nc(C)c(NC(=O)CCl)c2C)cc1	?	50µM*
Cc1ccc(N2C(=O)CS(=O)(=O)C23C(=O)N(Cc2cccc(F)c2)c2ccccc23)cc1Cl (centres undefined)	nt	0%
Cc1cc(Cl)ccc1NS(=O)(=O)c1c(C(=O)N2CCCCCC2)c(C)n(C)c1C	nt	-9%
CN(C)CC(=O)c1c(N)n(Cc2ccccc2)c(=O)n(C)c1=O	0%	2%
Cc1noc(C)c1S(=O)(=O)N(CC(=O)Nc1ccc(F)cc1F)c1ccc(C(C)C)cc1	nt	8%
C#CCNC(=O)C1=C[C@H](C2CCCCC2)C[C@H](OCc2ccc(CO)cc2)O1	-4%	20µM*
CCn1c(SCC(=O)c2ccccc2)nc2sc3c(c2c1=O)CCN(C)C3	1%	18µM*
c1coc(C2Nc3cccc4cccc(c34)N2)c1	-4%	7.9µM*
CCCCn1c(N)c(N(Cc2ccccc2OC)C(=O)CN2C(=O)NC3(CCCC3)C2=O)c(=O)[nH]c1=O	-2%	56µM*
CCCCCCCCO	-4%	0%
O=C(NCc1ccccc1F)C(=O)NCC(c1ccco1)S(=O)(=O)c1ccccc1 (centres undefined)	nt	-21%
CCOc1cc(C(=O)Nc2ccncc2)cc(OCC)c1OCC	0%	9%
CCOC(=O)C1CCN(C(c2cccc(F)c2)c2c(O)cc(C)n(Cc3ccco3)c2=O)CC1 (centres undefined)	nt	10µM*
COc1cc(/C=C/C(=O)Nc2nc3ccc(S(=O)(=O)N(C)C)cc3s2)cc(OC)c1OC	-1%	-5%
N#Cc1nc(-c2ccc(COc3ccccc3)o2)oc1NCc1cccnc1	nt	0%
CN(CCC1CCOCC1)C(=O)CC1C(=O)NCCN1Cc1ccccc1F (centres undefined)	?	45µM*
COc1ccc(/C=C/C(=O)CC(O)(c2ccccc2)C(F)(F)F)cc1 (centres undefined)	-41%	-32%
COc1ccc(NS(=O)(=O)c2c(F)cccc2F)cc1S(=O)(=O)N1CCOCC1	-3%	40µM*
Nc1ncnc2oc(-c3ccco3)c(-c3ccco3)c12	-15%	10µM*
COc1cccc(CNC(=O)CSc2nc3ccccc3nc2Cc2ccc(C)cc2)c1OC	nt	-2%
O=c1cc(CO)oc(C(Nc2ccccn2)c2ccsc2)c1O (centres undefined)	-1%	11µM*
CCC1=NN2C(=N)/C(=C/c3ccc(OS(=O)(=O)c4ccccc4)cc3)C(=O)N=C2S1	-4%	-4%
SMILES	SARS PLpro yeast	Sm TGR block
COc1cccc(C(=O)N(C)CC(=O)Nc2cccc3ccccc23)c1	3%	-2%
O=C(Nc1ccccc1)c1cnc(N2CCCCC2)c2ccccc12	nt	41%
Cc1ccn2c(=O)nc(SCC(=O)NCc3ccco3)nc2c1	nt	35µM*
COc1ccc2c(c1)c1ccccc1n2C	-5%	-3%
C=CCN1CC[C@]23c4c5ccc(O)c4OC2C(=O)CC[C@@]3(O)C1C5 (some centres undefined)	-2%	40µM*
COc1cc(C(=O)n2nc(-c3ccco3)nc2NCc2ccc(Cl)cc2)cc(OC)c1OC	nt	-25%
CC1(C)CC(=O)c2cc(-c3nc(-c4ccc(F)cc4)cs3)c(=O)[nH]c2C1	nt	4%
Cc1ccccc1-n1nc2c(c1NC(=O)c1cc3ccccc3o1)CS(=O)(=O)C2	1%	-19%
COc1ccc2cc(C(=O)NCc3ccc4c(c3)CCN4C(=O)c3ccc(C)cc3)[nH]c2c1	nt	-6%
CCC(Cc1ccccc1)NC(=O)c1ccc2nc(N3CCC(C)CC3)sc2c1 (centres undefined)	nt	4%
O=C(CCCc1ccccc1)NCCc1ccccc1	-4%	-1%
O=C(/C=C/c1ccc2c(c1)OCO2)NC1CCCC1	-3%	-11%
O=C(O)c1cccc(N2C(=O)c3ccc(C(=O)c4cccc([N+](=O)[O-])c4)cc3C2=O)c1	5%	50µM*
CCN1/C(=C/C(C)=C/c2sc3ccccc3[n+]2CC)Sc2ccccc21	-19%	-24%
Cc1cc(/C=C2/NC(=O)NC2=O)c(C)n1-c1ccc(N2CCOCC2)cc1	0%	?
Cc1ccc(C)c(N2CCN(C(=O)c3cc4c(=O)n(Cc5ccco5)ccc4nc3C)CC2)c1	nt	40µM*
Cc1cc(-c2csc(NC(=O)C3=COCCO3)n2)c(C)n1C	2%	-31%
COc1ccc(N2CSC3=C(C#N)C(c4cc(OC)ccc4OC)CC(=O)N3C2)c(OC)c1 (centres undefined)	-12%	?
COc1ccc(NC(=O)c2ccco2)cc1NC(=O)c1cc(Br)ccc1Cl	nt	10%
O=C(CN1c2cccc3cccc(c23)S1(=O)=O)NCc1ccc2c(c1)OCO2	5%	1%
O=C1CC(Sc2nnnn2-c2ccccc2)C(=O)N1c1cccc(Cl)c1 (centres undefined)	-23%	2.8µM*
Cc1ccccc1Cn1c(Oc2ccccc2F)nc2c1c(=O)n(C)c(=O)n2C	nt	12%
O=C(O)c1ccccc1-c1ccc(C=C2C(=O)N(c3ccccc3)C(=S)N(c3ccccc3)C2=O)o1	0%	8.9µM*
COc1ccc(NC(=O)CC2C(=O)N(c3cccc(OC)c3)C(=O)N2Cc2cccnc2)cc1 (centres undefined)	nt	2%
COc1ccc(-c2nc3n(n2)C(c2ccccc2OC)C(C(=O)Nc2cccnc2)=C(C)N3)cc1 (centres undefined)	nt	3%
SMILES	SARS PLpro yeast	Sm TGR block
C/C(=N\N=C(/N)SC1CC(=O)N(c2ccc(Br)cc2)C1=O)c1cccs1 (centres undefined)	-23%	14µM*
CCOC(=O)c1cc(OC(=O)c2cccc(F)c2)n(-c2ccccc2)n1	nt	3%
CN(C)c1ccc(NC2=C(Cl)C(=O)c3ccccc3C2=O)cc1	0%	8.9µM*
CC/C(=N\Nc1ccnc2cc(Cl)ccc12)c1ccc(O)cc1	-8%	50µM*
c1ccc(Cn2c(-c3ccco3)nc3nc4ccccc4nc32)cc1	0%	?
Cc1ccc(Cl)cc1NC(=O)CC1NCCNC1=O (centres undefined)	-13%	-6%
O=C(O)c1cc(-c2ccc(N3CCOCC3)cc2)nn1-c1ccc(F)cc1	-10%	-9%
CC(C)OCCCN1C(=O)c2[nH]nc(-c3ccccc3O)c2C1c1ccccc1F (centres undefined)	nt	6%
CCCCNC(=O)c1ccc(-c2nc(CS(=O)(=O)c3ccc(C)cc3)c(C)o2)cc1	nt	40µM*
CCn1c(=O)c2sccc2n2c(CCCC(=O)N3CCN(c4cc(C)ccc4C)CC3)nnc12	nt	3%
CCN(CC)CCN=Cc1c(O)n(CCc2ccccc2)c(=O)[nH]c1=O	14%	25µM*
COc1ccc(C2=NOC3(CC(=O)N(c4ccc(F)cc4)C3=O)C2)c(OC)c1 (centres undefined)	-8%	-3%
Cc1ncc(C[n+]2csc(CCOC(=O)CC34CC5CC(CC(C5)C3)C4)c2C)c(N)n1	-18%	45µM*
CCOC(=O)c1ccc(CN(Cc2ccc(Cl)cc2Cl)S(=O)(=O)c2cccc(Cl)c2)cc1	nt	10%
CSCC[C@H](NC(=O)C1CCN(S(=O)(=O)c2ccc(C)cc2)CC1)C(=O)NCC1CCCO1 (some centres undefined)	-7%	-19%
CC(Oc1ccccc1)C(=O)Nc1ccccc1O (centres undefined)	-9%	8%
COc1cccc(/C(O)=C2/C(=O)C(=O)N(c3cc(C)on3)C2c2cccs2)c1 (centres undefined)	5%	?

Bioassay records deposited in PubChem BioAssay by National Center for Advancing Translational Sciences (NCATS).
